From ChEMBL document CHEMBL1961873, “Compounds: GSK PKIS; Assays: Nanosyn kinase panel” (2012)

What was measured:
[1] = target: Serine/threonine-protein kinase 26 (Homo sapiens) (UniProt Q9P289); details: at 1 µM;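 further: mean inhibition of MST4 kinase activity, reported from the GSK PKIS inhibitor-set screening panel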
[2] = target: Serine/threonine-protein kinase PAK 1 (Homo sapiens) (UniProt Q13153); details: at 0.1 µM
[3] = target: Serine/threonine-protein kinase PAK 1 (Homo sapiens) (UniProt Q13153); details: at 1 µM
[4] = target: Serine/threonine-protein kinase PAK 2 (Homo sapiens) (UniProt Q13177); details: at 0.1 µM
Sequence of Serine/threonine-protein kinase PAK 2 (Homo sapiens) (Q13177 whole entry): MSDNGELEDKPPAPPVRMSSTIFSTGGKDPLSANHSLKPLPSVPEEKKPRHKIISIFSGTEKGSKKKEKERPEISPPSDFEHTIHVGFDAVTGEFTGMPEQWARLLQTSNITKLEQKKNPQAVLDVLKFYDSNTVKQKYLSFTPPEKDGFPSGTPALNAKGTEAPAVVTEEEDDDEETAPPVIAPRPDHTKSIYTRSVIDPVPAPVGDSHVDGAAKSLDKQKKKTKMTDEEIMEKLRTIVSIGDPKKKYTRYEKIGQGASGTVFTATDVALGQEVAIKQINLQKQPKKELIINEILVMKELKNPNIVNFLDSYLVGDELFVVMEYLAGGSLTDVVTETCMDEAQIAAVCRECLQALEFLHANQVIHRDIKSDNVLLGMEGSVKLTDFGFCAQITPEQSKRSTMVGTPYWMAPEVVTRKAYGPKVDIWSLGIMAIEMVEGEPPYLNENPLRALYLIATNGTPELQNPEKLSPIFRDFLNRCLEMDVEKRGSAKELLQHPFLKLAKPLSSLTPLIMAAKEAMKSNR

[5] = target: Serine/threonine-protein kinase PAK 2 (Homo sapiens) (UniProt Q13177); details: at 1 µM
[6] = target: Serine/threonine-protein kinase PAK 3 (Homo sapiens) (UniProt O75914); details: at 0.1 µM
Sequence of Serine/threonine-protein kinase PAK 3 (Homo sapiens) (O75914 whole entry, looked up): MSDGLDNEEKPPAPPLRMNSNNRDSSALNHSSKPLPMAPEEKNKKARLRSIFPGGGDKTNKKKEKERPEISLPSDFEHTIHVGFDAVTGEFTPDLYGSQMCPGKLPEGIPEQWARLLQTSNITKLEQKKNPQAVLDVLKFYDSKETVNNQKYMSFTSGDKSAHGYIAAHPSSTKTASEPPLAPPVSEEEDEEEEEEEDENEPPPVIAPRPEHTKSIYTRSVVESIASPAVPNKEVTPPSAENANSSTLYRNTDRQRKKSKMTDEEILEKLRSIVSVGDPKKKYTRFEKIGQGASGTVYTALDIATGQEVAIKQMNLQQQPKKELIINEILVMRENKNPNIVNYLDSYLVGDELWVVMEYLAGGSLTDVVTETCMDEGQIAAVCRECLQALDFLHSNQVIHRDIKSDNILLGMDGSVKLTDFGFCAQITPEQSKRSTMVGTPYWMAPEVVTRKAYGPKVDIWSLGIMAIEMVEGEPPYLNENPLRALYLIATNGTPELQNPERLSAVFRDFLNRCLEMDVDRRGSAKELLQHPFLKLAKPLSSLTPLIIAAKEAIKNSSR

[7] = target: Serine/threonine-protein kinase PAK 3 (Homo sapiens) (UniProt O75914); details: at 1 µM
[8] = target: Serine/threonine-protein kinase PAK 5 (Homo sapiens) (UniProt Q9P286); details: at 0.1 µM
Sequence of Serine/threonine-protein kinase PAK 5 (Homo sapiens) (Q9P286 whole entry, looked up): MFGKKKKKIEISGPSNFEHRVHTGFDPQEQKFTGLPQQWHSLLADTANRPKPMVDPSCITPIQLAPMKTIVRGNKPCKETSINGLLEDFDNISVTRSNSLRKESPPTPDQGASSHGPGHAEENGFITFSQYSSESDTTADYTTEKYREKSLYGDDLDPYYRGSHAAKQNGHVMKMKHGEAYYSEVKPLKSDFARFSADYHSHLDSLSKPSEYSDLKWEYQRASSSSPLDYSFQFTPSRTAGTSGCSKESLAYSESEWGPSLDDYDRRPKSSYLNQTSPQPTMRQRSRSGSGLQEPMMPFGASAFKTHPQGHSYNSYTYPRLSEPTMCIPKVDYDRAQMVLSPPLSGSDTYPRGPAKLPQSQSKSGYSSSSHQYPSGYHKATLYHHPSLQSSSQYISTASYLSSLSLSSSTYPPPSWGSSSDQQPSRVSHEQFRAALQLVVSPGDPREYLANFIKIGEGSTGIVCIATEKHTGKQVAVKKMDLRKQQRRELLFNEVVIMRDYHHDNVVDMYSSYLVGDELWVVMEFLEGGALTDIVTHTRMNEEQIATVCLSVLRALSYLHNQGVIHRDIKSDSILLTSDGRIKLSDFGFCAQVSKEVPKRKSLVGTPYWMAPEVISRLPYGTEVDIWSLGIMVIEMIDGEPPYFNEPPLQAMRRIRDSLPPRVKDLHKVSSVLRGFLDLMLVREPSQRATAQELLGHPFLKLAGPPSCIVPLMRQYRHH

[9] = target: Serine/threonine-protein kinase PAK 5 (Homo sapiens) (UniProt Q9P286); details: at 1 µM
[10] = target: Serine/threonine-protein kinase PAK 6 (Homo sapiens) (UniProt Q9NQU5); details: at 0.1 µM
Sequence of Serine/threonine-protein kinase PAK 6 (Homo sapiens) (Q9NQU5 whole entry, looked up): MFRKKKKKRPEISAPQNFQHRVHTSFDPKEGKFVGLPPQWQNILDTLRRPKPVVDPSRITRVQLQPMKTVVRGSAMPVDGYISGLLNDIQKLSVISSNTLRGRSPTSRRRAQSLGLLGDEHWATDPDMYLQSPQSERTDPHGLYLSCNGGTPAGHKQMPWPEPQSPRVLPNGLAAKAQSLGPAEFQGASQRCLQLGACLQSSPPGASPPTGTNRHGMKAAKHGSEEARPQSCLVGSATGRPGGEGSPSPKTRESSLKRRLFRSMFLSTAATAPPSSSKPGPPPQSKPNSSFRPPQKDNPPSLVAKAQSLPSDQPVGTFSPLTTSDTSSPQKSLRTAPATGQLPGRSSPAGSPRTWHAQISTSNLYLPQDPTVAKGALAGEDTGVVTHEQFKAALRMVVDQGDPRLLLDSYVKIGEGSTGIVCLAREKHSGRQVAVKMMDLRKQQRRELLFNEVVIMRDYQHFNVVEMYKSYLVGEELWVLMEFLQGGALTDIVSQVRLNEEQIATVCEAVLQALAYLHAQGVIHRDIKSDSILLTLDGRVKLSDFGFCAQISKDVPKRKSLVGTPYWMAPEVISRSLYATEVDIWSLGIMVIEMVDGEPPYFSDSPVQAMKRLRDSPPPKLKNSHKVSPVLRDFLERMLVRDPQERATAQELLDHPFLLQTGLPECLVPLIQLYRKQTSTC

[11] = target: Serine/threonine-protein kinase PAK 6 (Homo sapiens) (UniProt Q9NQU5); details: at 1 µM
[12] = tested on: Tyrosine-protein kinase ABL1 (Homo sapiens), P00519 [E255K]; details: at 0.1 µM
[13] = tested on: Tyrosine-protein kinase ABL1 (Homo sapiens), P00519 [E255K]; details: at 1 µM
[14] = tested on: Tyrosine-protein kinase ABL1 (Homo sapiens), P00519 [H396P]; details: at 0.1 µM
[15] = tested on: Tyrosine-protein kinase ABL1 (Homo sapiens), P00519 [H396P]; details: at 1 µM
[16] = tested on: Tyrosine-protein kinase ABL1 (Homo sapiens), P00519 [M351T]; details: at 0.1 µM
[17] = tested on: Tyrosine-protein kinase ABL1 (Homo sapiens), P00519 [M351T]; details: at 1 µM
[18] = tested on: Tyrosine-protein kinase ABL1 (Homo sapiens), P00519 [Q252H]; details: at 0.1 µM
[19] = tested on: Tyrosine-protein kinase ABL1 (Homo sapiens), P00519 [Q252H]; details: at 1 µM
[20] = tested on: Tyrosine-protein kinase ABL1 (Homo sapiens), P00519 [T315I]; details: at 0.1 µM

Sequence of Serine/threonine-protein kinase PAK 1 (Homo sapiens) (Q13153 whole entry): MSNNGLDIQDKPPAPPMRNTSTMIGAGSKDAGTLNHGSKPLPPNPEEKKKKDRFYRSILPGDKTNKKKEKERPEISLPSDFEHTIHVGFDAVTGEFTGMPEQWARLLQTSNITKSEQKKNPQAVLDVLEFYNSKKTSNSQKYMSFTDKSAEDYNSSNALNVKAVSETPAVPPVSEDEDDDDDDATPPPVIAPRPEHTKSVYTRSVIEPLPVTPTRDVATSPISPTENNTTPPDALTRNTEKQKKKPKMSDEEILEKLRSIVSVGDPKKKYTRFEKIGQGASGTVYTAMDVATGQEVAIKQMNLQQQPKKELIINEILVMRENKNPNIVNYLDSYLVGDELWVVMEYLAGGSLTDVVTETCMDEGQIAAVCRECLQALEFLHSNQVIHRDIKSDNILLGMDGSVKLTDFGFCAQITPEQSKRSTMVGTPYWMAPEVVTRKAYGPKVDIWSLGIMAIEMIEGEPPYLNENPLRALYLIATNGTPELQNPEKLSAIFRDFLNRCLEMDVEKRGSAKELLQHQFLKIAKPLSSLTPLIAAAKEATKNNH
Sequence of Serine/threonine-protein kinase 26 (Homo sapiens) (Q9P289 2-416 limits assumed): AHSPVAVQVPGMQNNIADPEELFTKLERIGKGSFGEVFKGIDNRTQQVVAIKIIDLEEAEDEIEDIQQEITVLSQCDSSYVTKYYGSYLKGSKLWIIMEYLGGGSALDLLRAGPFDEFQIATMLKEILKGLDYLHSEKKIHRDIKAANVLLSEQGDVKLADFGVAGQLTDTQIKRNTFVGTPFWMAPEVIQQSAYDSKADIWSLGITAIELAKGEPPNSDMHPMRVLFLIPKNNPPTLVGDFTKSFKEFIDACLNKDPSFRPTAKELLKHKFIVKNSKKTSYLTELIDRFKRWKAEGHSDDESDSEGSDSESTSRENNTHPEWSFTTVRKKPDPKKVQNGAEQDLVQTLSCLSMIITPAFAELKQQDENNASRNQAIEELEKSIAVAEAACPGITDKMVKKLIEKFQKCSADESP

| Structure (SMILES) | inhibition [1] | inhibition [2] | inhibition [3] | inhibition [4] | inhibition [5] | inhibition [6] | inhibition [7] | inhibition [8] | inhibition [9] | inhibition [10] | inhibition [11] | inhibition [12] | inhibition [13] | inhibition [14] | inhibition [15] | inhibition [16] | inhibition [17] | inhibition [18] | inhibition [19] | inhibition [20] |
| --- | --- | --- | --- | --- | --- | --- | --- | --- | --- | --- | --- | --- | --- | --- | --- | --- | --- | --- | --- | --- |
| Cc1ccc(NC(=O)c2ccoc2)cc1-c1ccc(C(=O)NCC2CC2)cc1 | -2.75% | 3.52% | 4.54% | 0.23% | -1.68% | 2.22% | 1.14% | -1.43% | 2.58% | -5.33% | -2.77% | 1.13% | -0.37% | 3.08% | 2.07% | 0.71% | 1.82% | 2.29% | 0.64% | 2.05% |
| C[C@@H](Oc1cc(-n2cnc3ccc(OCC4CCN(C)CC4)cc32)sc1C(N)=O)c1ccccc1Cl | – | 9.41% | 11.3% | 3.01% | 3.81% | 6.02% | 6.85% | 5.72% | 7.38% | – | -3.14% | 0.13% | 4.51% | 2.87% | 9.39% | -0.56% | 5.2% | 4.18% | 8.32% | -2.27% |
| COc1cc(C)c(N(C)C(=O)CN(C)C)cc1Nc1nc(Nc2cccc(F)c2C(N)=O)c2cc[nH]c2n1 | -1.63% | 1.45% | 0.54% | 1.63% | 0.77% | 1.47% | 2.79% | 1.86% | 1.84% | -1.02% | -3.09% | -1.15% | 1.77% | 1.11% | -0.41% | 0.41% | -0.05% | 0.29% | 0.09% | 0.48% |
| O=C1Nc2ccccc2/C1=C/Nc1ccc(-n2cncn2)cc1 | 5.15% | 6.65% | 8.31% | 1.82% | 2.17% | 5.31% | 5.49% | – | -2.52% | -0.09% | – | 1.9% | 9.03% | 2.67% | 13.3% | 1.55% | 14.5% | 3.88% | 13.4% | 3.25% |
| CS(=O)(=O)CCNCc1cc(-c2cc3c(Nc4ccc(OCc5cccc(F)c5)c(Cl)c4)ncnc3s2)cs1 | -1.71% | 10.9% | 9.09% | 2.13% | 3.83% | 4.86% | 7.41% | 5.61% | 3.34% | -6.6% | – | 2.18% | 4.04% | 4.45% | 5.71% | 2% | 5.07% | 4.77% | 6.1% | 4.15% |
| COc1ccc2cc(-c3c(-c4ccncc4)nc(-c4ccc(S(C)(=O)=O)cc4C)n3C)ccc2c1 | 2.09% | 9.36% | 10% | 2.04% | 2.16% | 5.62% | 4.99% | -1.89% | 3.62% | – | -3.99% | 2.69% | 10.9% | 5.32% | 17.9% | 2.32% | 18% | 6.25% | 22.4% | 8.12% |
| Fc1ccc(-c2ncn(C3CCNCC3)c2-c2ccnc(Oc3ccc(F)c(F)c3)n2)cc1 | 5.23% | 5.03% | 4.33% | 0.93% | 1.83% | 4.91% | 5.71% | 1.64% | 0.29% | – | -4.15% | 1.96% | 1.25% | 4% | 3.19% | -0.04% | -0.02% | 2.26% | 2.39% | 0.22% |
| NS(=O)(=O)c1ccc(N/N=C2\C(=O)Nc3ccc(-c4cnco4)cc32)cc1 | 11.1% | 2.52% | 3.12% | 0.33% | 0.86% | 1.7% | 2.52% | 0.27% | -0.09% | – | -6.6% | 1.82% | 7.02% | 3.45% | 15.5% | 0.98% | 17.7% | 3.05% | 13.3% | 0.71% |
| CCN(CC)Cc1ccc(Nc2nccc(-c3cnn4ncccc34)n2)cc1 | 0.74% | 5.45% | 9.08% | 1.19% | 3.41% | 4.82% | 6% | 1.9% | 5.43% | – | -2.98% | 2.66% | 22.6% | 8.9% | 37.5% | 4.62% | 37.4% | 8.65% | 43.2% | 7.91% |
| CCc1nccc2c1nc(-c1nonc1N)n2CC | -1.83% | 3.29% | 3.71% | 0.74% | 1.13% | 0.51% | 1.09% | – | – | 3.51% | -8.78% | -0.36% | 0.91% | 1.08% | 1.44% | -0.68% | 3.2% | 0.51% | 3.64% | -0.7% |
| C[C@@H](Oc1cc(-n2cnc3ccc(OC4CCN(C)CC4)cc32)sc1C(N)=O)c1ccccc1Cl | – | 5.45% | 7.26% | 1.74% | 2.5% | 5.07% | 10.3% | 4.34% | 5.61% | – | -9.57% | 1.25% | 8.32% | 4.49% | 10.5% | 0.86% | 5.39% | 3.24% | 11% | 2.01% |
| NC(=O)c1cc(-c2ccncc2)cc(-c2ccccc2)c1N | -1.56% | 7.55% | 6.44% | 2.07% | 2.41% | 7.15% | 6.71% | 1.02% | 2.18% | -0.84% | -5.82% | 4.33% | 30.6% | 9.63% | 39.4% | 5.03% | 36.6% | 9.54% | 38.8% | 4.26% |
| CCS(=O)(=O)c1ccc(OC)c(Nc2ncc(-c3cccc(-c4ccccc4F)c3)o2)c1 | -0.27% | -2.19% | -0.96% | -1% | -0.6% | -0.65% | -0.27% | 6.6% | 2.9% | 12.3% | 1.97% | 40.6% | 84.4% | 34.5% | 82% | 44.6% | 86.9% | 37.9% | 84.6% | 1.82% |
| NS(=O)(=O)c1ccc(N/N=C2\C(=O)Nc3ccc(C(=O)NCCCn4ccnc4)cc32)cc1 | 6.6% | 4.13% | 11.5% | 0.82% | 2.78% | 4.22% | 5.04% | – | -1.29% | -2.98% | – | 5.15% | 10.9% | 5.17% | 14.3% | 0.91% | 14.2% | 5.21% | 13.1% | 3.66% |
